Several values for one entry are separate records, joined by “and”; a condition that tells them apart may be missing. Equal values may be shown once. This is part of a sample that, as a whole, favours compounds with a hit. Of some 83,000 tested, about 20% had one in any assay.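 Plates (96-well) were seeded with cells, treated with compound at one concentration, and incubated for 48 hours before percent growth was determined.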 Activity calls are given as the source filed them. How the source made its calls: active means growth percent below 10; inactive means the rest.
Experiments:
Experiment in all cases: NCI-60 one-dose screen, 48 h (100 = growth as untreated, 0 = no growth, -100 = all killed)
Conditions in all cases: 10 µM unless noted
NCI-H23 lung = tested on: NCI-H23 lung
NCI-H226 lung = tested on: NCI-H226 lung
NCI-H322M lung = tested on: NCI-H322M lung
HOP-62 NSCLC = tested on: HOP-62 NSCLC
NCI-H460 lung = tested on: NCI-H460 lung
HOP-92 NSCLC = tested on: HOP-92 NSCLC
NCI-H522 lung = tested on: NCI-H522 lung
A549/ATCC NSCLC = tested on: A549/ATCC NSCLC
786-0 renal = tested on: 786-0 renal
COLO 205 colon = tested on: COLO 205 colon

Measured: growth

CCOC(=O)CN1CCC(C(=O)OCC)CC1
inactive: NCI-H23 lung 102% | NCI-H226 lung 107% | NCI-H322M lung 124% | HOP-62 NSCLC 98.9% | NCI-H460 lung 108% | HOP-92 NSCLC 92.3% | NCI-H522 lung 96.1% | A549/ATCC NSCLC 103% | 786-0 renal 109% | COLO 205 colon 112%

COC(=O)c1nc(N)nc(C(=O)OC)c1C(=O)c1cccc2ccccc12
inactive: NCI-H23 lung 101% | NCI-H226 lung 97.1% | NCI-H322M lung 109% | HOP-62 NSCLC 105% | NCI-H460 lung 139% | HOP-92 NSCLC 85.5% | NCI-H522 lung 101% | A549/ATCC NSCLC 107% | 786-0 renal 110% | COLO 205 colon 144%

COc1ccc2oc3cc(NCCN(C)C)ccc3c(=O)c2c1
inactive: NCI-H23 lung 112% and 83% | NCI-H226 lung 109% and 102% | NCI-H322M lung 76.5% | HOP-62 NSCLC 88.2% and 54.1% | NCI-H460 lung 97.7% and 61.7% | HOP-92 NSCLC 88.2% and 82.1% | NCI-H522 lung 65.7% | A549/ATCC NSCLC 95.2% and 73.8% | 786-0 renal 103% and 76.9% | COLO 205 colon 84.3% and 47.7%

Cc1cc(O)c(C(C)C)cc1N=O
inactive: NCI-H23 lung 95.4% and 111% | NCI-H226 lung 99.6% and 108% | NCI-H322M lung 115% and 104% | HOP-62 NSCLC 103% and 99.4% | NCI-H460 lung 115% | HOP-92 NSCLC 79.7% | NCI-H522 lung 93.8% and 74.7% | A549/ATCC NSCLC 106% and 99.9% | 786-0 renal 98.6% and 103% | COLO 205 colon 106% and 112%

COc1ccc(-n2[nH]c3c(cnc4ccccc43)c2=O)cc1
inactive: NCI-H23 lung 73.1% and 95.9% | NCI-H226 lung 103% and 95.3% | NCI-H322M lung 93.2% and 101% | HOP-62 NSCLC 100% and 94.5% | NCI-H460 lung 103% and 108% | HOP-92 NSCLC 99.8% and 102% | NCI-H522 lung 89.2% | A549/ATCC NSCLC 92.4% and 102% | 786-0 renal 77.7% and 91.3% | COLO 205 colon 137% and 119%

COc1ccc(CCO)cc1
inactive: NCI-H23 lung 110% | NCI-H226 lung 92.8% | NCI-H322M lung 99% | HOP-62 NSCLC 96.2% | NCI-H460 lung 108% | HOP-92 NSCLC 86.4% | NCI-H522 lung 88.6% | A549/ATCC NSCLC 92.9% | 786-0 renal 99.3% | COLO 205 colon 96.3%

COc1cc(NCCCCCCCNC(C)C)c2nccc(C)c2c1
inactive: NCI-H23 lung 81.4% and 77.1% | NCI-H226 lung 90.9% and 75.7% | NCI-H322M lung 87% and 68.5% | HOP-62 NSCLC 73.6% and 72.1% | NCI-H460 lung 85.5% and 57.2% | HOP-92 NSCLC 39.3% and 75.6% | NCI-H522 lung 89.1% and 91.7% | A549/ATCC NSCLC 95.1% and 90.6% | 786-0 renal 82.5% and 82.1%
53.8% (inactive) and -5.98% (active): COLO 205 colon

Cc1c(O)nc(N)[nH]c1=O
inactive: NCI-H23 lung 93.8% | NCI-H226 lung 106% | NCI-H322M lung 104% | HOP-62 NSCLC 99.7% | NCI-H460 lung 104% | HOP-92 NSCLC 108% | NCI-H522 lung 99.5% | A549/ATCC NSCLC 99.9% | 786-0 renal 114% | COLO 205 colon 116%

Cc1cc(-c2ccc(N=Nc3c(C)nn(-c4ccc(S(=O)(=O)O)cc4)c3O)c(C)c2)ccc1N=Nc1ccc(O)c(C(=O)O)c1
inactive: NCI-H23 lung 99.1% | NCI-H226 lung 82.2% | NCI-H322M lung 107% | HOP-62 NSCLC 87.7% | NCI-H460 lung 109% | HOP-92 NSCLC 109% | NCI-H522 lung 87.9% | A549/ATCC NSCLC 104% | 786-0 renal 103% | COLO 205 colon 94%

CS(=O)(=O)c1nsc(N)n1
inactive: NCI-H23 lung 94.7% | NCI-H226 lung 99.2% | NCI-H322M lung 98.4% | HOP-62 NSCLC 89.5% | NCI-H460 lung 106% | HOP-92 NSCLC 111% | NCI-H522 lung 91.1% | A549/ATCC NSCLC 87.7% | 786-0 renal 106% | COLO 205 colon 103%

CCOC(=O)c1ccncc1
inactive: NCI-H23 lung 109% | NCI-H226 lung 91.3% | NCI-H322M lung 106% | HOP-62 NSCLC 98.5% | NCI-H460 lung 104% | HOP-92 NSCLC 108% | NCI-H522 lung 98.3% | A549/ATCC NSCLC 104% | 786-0 renal 106% | COLO 205 colon 103%

N#CC(=S)Nc1ccc(Cl)c(Cl)c1
active: NCI-H23 lung 3.93% | NCI-H226 lung 9.29% | NCI-H322M lung -3.76% | NCI-H460 lung 9.12% | HOP-92 NSCLC -15.6% | NCI-H522 lung -14% | COLO 205 colon -22%
inactive: HOP-62 NSCLC 24.3% | A549/ATCC NSCLC 15.6% | 786-0 renal 14.2%

O=C1c2ccccc2C(c2ccccc2)C1c1ccccc1 (stereo not given)
inactive: NCI-H23 lung 91% | NCI-H226 lung 101% | NCI-H322M lung 92.5% | HOP-62 NSCLC 98.6% | NCI-H460 lung 95.8% | HOP-92 NSCLC 80.2% | NCI-H522 lung 86.2% | A549/ATCC NSCLC 91.3% | 786-0 renal 107% | COLO 205 colon 101%

CCOC(=O)C1=CC(=O)CC(C)(C)O1
inactive: NCI-H23 lung 104% and 107% | NCI-H226 lung 114% and 95.3% | NCI-H322M lung 99.2% and 125% | HOP-62 NSCLC 109% and 107% | NCI-H460 lung 107% and 109% | HOP-92 NSCLC 93.5% and 97.1% | NCI-H522 lung 79.7% and 96.2% | A549/ATCC NSCLC 119% and 81.9% | 786-0 renal 110% and 116% | COLO 205 colon 105% and 111%

Nc1c(Cl)cc2c(c1Br)C(=O)c1ccccc1C2=O
inactive: NCI-H23 lung 88.2% | NCI-H226 lung 99.5% | NCI-H322M lung 96% | HOP-62 NSCLC 101% | NCI-H460 lung 110% | HOP-92 NSCLC 125% | NCI-H522 lung 91.7% | A549/ATCC NSCLC 98.1% | 786-0 renal 105% | COLO 205 colon 104%

COc1cc([C@@H]2c3cc4c(cc3[C@H](O)[C@H]3COC(=O)[C@@H]23)OCO4)cc(OC)c1OC
44.1% (inactive) and -74.9% (active): 786-0 renal
active: NCI-H460 lung 4.7% and -1.68% | NCI-H522 lung -13.6% and -44.2% | COLO 205 colon -45.7% and -74.4%
37.5% (inactive) and -7.61% (active): HOP-92 NSCLC
inactive: NCI-H23 lung 12.2% and 13.6% | NCI-H226 lung 51.8% and 45.6% | NCI-H322M lung 38.9% and 23.5% | HOP-62 NSCLC 15.7% | A549/ATCC NSCLC 12.3% and 21.2%

OC1CCCN(Cc2ccccc2)C1 (stereo not given)
inactive: NCI-H23 lung 103% | NCI-H226 lung 106% | NCI-H322M lung 113% | HOP-62 NSCLC 107% | NCI-H460 lung 107% | HOP-92 NSCLC 106% | NCI-H522 lung 101% | A549/ATCC NSCLC 85.4% | 786-0 renal 115% | COLO 205 colon 102%

Cc1c(Cl)c(C)c(Cc2c(C)c(Cl)c(C)c(Cl)c2O)c(O)c1Cl
inactive: NCI-H226 lung 15.7% | NCI-H322M lung 16.1% | HOP-62 NSCLC 15.8% | A549/ATCC NSCLC 14.4% | 786-0 renal 49% | COLO 205 colon 79.4%
active: NCI-H23 lung -13% | NCI-H460 lung 5.16% | HOP-92 NSCLC -20% | NCI-H522 lung 7.1%

O=c1[nH]c(=O)c2[nH]c(=O)[nH]c2[nH]1
inactive: NCI-H23 lung 92.8% | NCI-H226 lung 93.2% | NCI-H322M lung 101% | HOP-62 NSCLC 105% | NCI-H460 lung 104% | HOP-92 NSCLC 89.9% | NCI-H522 lung 112% | A549/ATCC NSCLC 104% | 786-0 renal 94.2% | COLO 205 colon 105%

O=C(O)COc1ccccc1F
inactive: NCI-H23 lung 106% | NCI-H226 lung 94.2% | NCI-H322M lung 106% | HOP-62 NSCLC 117% | NCI-H460 lung 101% | HOP-92 NSCLC 96.3% | NCI-H522 lung 106% | A549/ATCC NSCLC 110% | 786-0 renal 102% | COLO 205 colon 114%

Clc1ccc2sc(-c3ccccc3)nc2c1
inactive: NCI-H23 lung 101% | NCI-H226 lung 82.2% | NCI-H322M lung 102% | HOP-62 NSCLC 74.5% | NCI-H460 lung 80% | HOP-92 NSCLC 105% | NCI-H522 lung 82.5% | A549/ATCC NSCLC 71.4% | 786-0 renal 108% | COLO 205 colon 115%

COC1C(OC(N)=O)C(O)C(Oc2ccc3c(O)c(NC(=O)c4ccc(O)c(CC=C(C)C)c4)c(=O)oc3c2C)OC1(C)C (stereo not given)
inactive: NCI-H23 lung 104% and 93.7% | NCI-H226 lung 104% and 90.5% | NCI-H322M lung 105% and 102% | HOP-62 NSCLC 101% and 98.5% | NCI-H460 lung 116% and 94.9% | HOP-92 NSCLC 78.6% | NCI-H522 lung 44.3% and 131% | A549/ATCC NSCLC 105% and 103% | 786-0 renal 94.2% and 101% | COLO 205 colon 108% and 104%

— PubChem BioAssay (NCI)
